We go through 40 compounds from PubChem BioAssay.

The source made the active and inactive calls. Cut-off read from the data, not from the text of the source, unless noted: active = inhibition above about 44%; inactive = the rest.

Chain of Steroidogenic factor 1 (Homo sapiens) (Q13285 whole entry, looked up): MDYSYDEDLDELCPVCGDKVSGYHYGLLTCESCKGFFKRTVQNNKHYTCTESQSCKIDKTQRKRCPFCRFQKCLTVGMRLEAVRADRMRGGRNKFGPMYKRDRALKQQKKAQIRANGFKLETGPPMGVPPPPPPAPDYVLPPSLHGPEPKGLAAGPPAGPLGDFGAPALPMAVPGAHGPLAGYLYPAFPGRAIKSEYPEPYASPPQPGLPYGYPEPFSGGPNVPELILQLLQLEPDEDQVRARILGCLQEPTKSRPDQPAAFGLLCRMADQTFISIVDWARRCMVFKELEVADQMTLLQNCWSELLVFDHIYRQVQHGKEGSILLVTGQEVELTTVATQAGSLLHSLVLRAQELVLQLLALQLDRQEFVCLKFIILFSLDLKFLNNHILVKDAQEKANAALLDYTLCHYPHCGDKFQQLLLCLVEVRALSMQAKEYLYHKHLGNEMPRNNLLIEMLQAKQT

One assay addresses Steroidogenic factor 1 (Homo sapiens) (UniProt Q13285). Kind of assay: inverse agonism at SF1 nuclear receptor – cell-based, luminescence, high throughput, counter-screen for LRH-1 inverse agonist project (AID 651614).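 Note: cells cotransfected with StAR promoter reporter and SF1 expression vector; 0% = vehicle on cells with receptor and 100% = vehicle on cells lacking receptor.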 To be noted: cell-based SF1 luciferase reporter, at 3.6 µM, hits give high values. Background: The purpose of a counterscreen is to sort out artefacts and off-target activity.
The inhibition is the change of the read-out against control, counted positive when it falls. Consider `COc1ccc2c(c1)c[n+](C)c1c3cc(OC)c(OC)cc3ccc21`, for which the inhibition was 56.5% (active).

Regarding `Oc1cccc(Nc2nc(N3CCOCC3)nc(N3CCOCC3)n2)c1`, the inhibition was 21.6% (inactive).

As for `O=[N+]([O-])c1ccc(COc2cccc(CNc3ccc(Br)cc3)c2)cc1`, the inhibition was 37.4% (inactive).

As for `c1ccc(-c2nc(NCc3cccnc3)c3oc4ccccc4c3n2)cc1`, the inhibition was 60.6% (active).

`C/C(CC1CC(C)(C)OC1=O)=N/Nc1nc(-c2ccccc2)cs1` (stereo not given): the inhibition is 54.3% (active).

With `Cc1onc(-c2c(F)cccc2Cl)c1C(=O)c1ccc(F)cc1`, the inhibition was 46.2% (active).

As to `COCCn1c(SCC(=O)Nc2ccc(NC(C)=O)cc2)nc2ccccc2c1=O`, the inhibition is 52% (active).

Take `Cc1ccc(SCC(=O)Nc2ccc(N3CCOCC3)cc2)cc1C`: the inhibition was 47.2% (active).

`Cc1cnc(NC(=O)CCCc2nc3ccccc3s2)s1`: the inhibition is 42.5% (inactive).

Turning to `Cc1csc(=O)n1CCC(=O)OCC(=O)Nc1ccc(N2CCOCC2)cc1`, the inhibition was 44.2% (active).

Turning to `COc1ccc(N2CCN(C(=O)C3CCC(Cn4c(=S)[nH]c5ccccc5c4=O)CC3)CC2)cc1` (stereo not given), the inhibition is 39.2% (inactive).

`Cc1c(Cl)cccc1NC(=O)CS(=O)(=O)c1ccccc1`: the inhibition was 55.5% (active).

Turning to `COc1ccc(CNC(=O)O[C@@H]2C[C@H]3C(=O)N(c4ccccc4)C(=O)[C@H]3[C@@]3(CN(S(=O)(=O)c4ccc(C)cc4)C[C@H]3C)[C@@H]2O)cc1OC`, the inhibition was 13.8% (inactive).

For `O=C(CN1CCN(c2ccc([N+](=O)[O-])cc2)CC1)c1ccccc1`, the inhibition is 48.5% (active).

In the case of `O=[N+]([O-])c1cnccc1Nc1ccccc1`, the inhibition was 58.9% (active).

Consider `CCCn1c(NC(=O)c2ccc([N+](=O)[O-])o2)nc2ccccc21`, for which the inhibition was 21.2% (inactive).

As to `Cc1ccc(C)c(NC(=O)CSc2nc3[nH]ncc3c(=O)[nH]2)c1`, the inhibition is 56% (active).

Turning to `COc1ccc(CCNC(=O)CN2C(=O)C3(OCCCO3)c3ccccc32)cc1OC`, the inhibition was 52.5% (active).

As to `COc1ccc(C(=O)N/N=C(\c2ccccc2)c2ccccn2)cc1`, the inhibition is 84.9% (active).

For the compound `CSc1ccc(CNc2cccc3ccccc23)cc1`, the inhibition is 24.7% (inactive).

Regarding `O=C(COC(=O)c1ccccn1)Nc1cccnc1Cl`, the inhibition was 39.4% (inactive).

As for `CC1CCC2(CC1)NC(=O)N(CC(=O)Nc1ccc3c(c1)OCCCO3)C2=O` (stereo not given), the inhibition was 44.8% (active).

Consider `O=C(O)/C=C/C(=O)Nc1ccccc1SC(F)(F)C(F)(F)C(F)(F)F`, for which the inhibition was 45.5% (active).

In the case of `CC1(C(=O)NCc2ccco2)Cc2c(-c3cccc(C(N)=O)c3)ccnc2O1` (stereo not given), the inhibition was 59.3% (active).

On to `O=C(CSc1nc2[nH]ncc2c(=O)n1-c1ccccc1)c1ccc2c(c1)OCCO2`, for which the inhibition is 32.6% (inactive).

With `CCCc1cc(=O)oc2c(C)c(OCC(=O)NC3CC(C)(C)NC(C)(C)C3)ccc12`, the inhibition was 59% (active).

For `CC(=O)c1ccsc1-c1c(C)cc2oc(=O)cc(-c3ccccc3)c2c1C`, the inhibition is 54.4% (active).

On to `Cc1ccc(C)c(NC(=O)CSc2nnc(-c3n[nH]c4ccccc34)o2)c1`, for which the inhibition was 50.4% (active).

As for `CC(=O)Nc1ccc(NC(=O)CSc2nnc(NC(=O)C3CC3)s2)cc1`, the inhibition is 48.2% (active).

On to `CC(=O)ON=C1C=CC(=C(C#N)c2ccccc2)C=C1`, for which the inhibition is 79.4% (active).

Turning to `CCOCC(=O)Nc1cccc(C(=O)OCC)c1`, the inhibition is 28.2% (inactive).

In the case of `CC1SC(C)C(=O)N(CC(=O)Nc2ccc3c(c2)OCO3)C1=O` (stereo not given), the inhibition is 36.9% (inactive).

Consider `COc1ccccc1Oc1nnnn1-c1ccc(C(N)=O)cc1`, for which the inhibition was 51.8% (active).

In the case of `COCCn1c(SCC(=O)Nc2ccc(C(N)=O)cc2)nc2c([nH]c3ccccc32)c1=O`, the inhibition was 61.7% (active).

Take `COc1ccc(O)c(/C=N/Nc2nc(Nc3ccccc3)nc(-n3nc(C)cc3C)n2)c1`: the inhibition is -41.8% (inactive).

On to `O=C(NCc1cccnc1)c1ccc(NC(=O)c2ccc(Br)cc2)cc1`, for which the inhibition was 91.9% (active).

Take `O=C(CSc1ncccc1-c1nc2ccccc2[nH]1)Nc1ccc2c(c1)OCCO2`: the inhibition was 5.63% (inactive).

As to `Cc1ccc(NC(=O)CN2CCC(NC(=O)C3CCCCC3)CC2)c(Br)c1`, the inhibition was 44.9% (active).

On to `Cc1cc(C(=O)NC2CCCc3c2cnn3-c2cccc(C)c2C)n(C)n1` (stereo not given), for which the inhibition was 58.4% (active).

As for `Cc1cc(C)c(SCCc2ccncc2)c(C)c1`, the inhibition was 57.5% (active).

System in a further assay: not listed separately
The experiment in a line: compounds suppressing VP16-driven luciferase signal – cell-based, luminescence, high throughput, counter-screen for LRH-1 inverse agonist project (AID 651615; in the data active = inhibition above about 33%). To be noted: Gal4-VP16 luciferase reporter cells, at 3.6 µM, hits give high values.
Turning to `COc1ccc2c(c1)c[n+](C)c1c3cc(OC)c(OC)cc3ccc21`, the inhibition was 68.9% (active).

On to `Oc1cccc(Nc2nc(N3CCOCC3)nc(N3CCOCC3)n2)c1`, for which the inhibition is 21% (inactive).

With `O=[N+]([O-])c1ccc(COc2cccc(CNc3ccc(Br)cc3)c2)cc1`, the inhibition is -6.59% (inactive).

Turning to `c1ccc(-c2nc(NCc3cccnc3)c3oc4ccccc4c3n2)cc1`, the inhibition is -22.9% (inactive).

Consider `C/C(CC1CC(C)(C)OC1=O)=N/Nc1nc(-c2ccccc2)cs1` (stereo not given), for which the inhibition was -29.5% (inactive).

For `Cc1onc(-c2c(F)cccc2Cl)c1C(=O)c1ccc(F)cc1`, the inhibition is -8.21% (inactive).

Regarding `COCCn1c(SCC(=O)Nc2ccc(NC(C)=O)cc2)nc2ccccc2c1=O`, the inhibition is 2.35% (inactive).

Consider `Cc1ccc(SCC(=O)Nc2ccc(N3CCOCC3)cc2)cc1C`, for which the inhibition is -10.5% (inactive).

For the compound `Cc1cnc(NC(=O)CCCc2nc3ccccc3s2)s1`, the inhibition was 29.4% (inactive).

As to `Cc1csc(=O)n1CCC(=O)OCC(=O)Nc1ccc(N2CCOCC2)cc1`, the inhibition is -3.02% (inactive).

`COc1ccc(N2CCN(C(=O)C3CCC(Cn4c(=S)[nH]c5ccccc5c4=O)CC3)CC2)cc1` (stereo not given): the inhibition is 26.8% (inactive).

For `Cc1c(Cl)cccc1NC(=O)CS(=O)(=O)c1ccccc1`, the inhibition is -1.09% (inactive).

Regarding `COc1ccc(CNC(=O)O[C@@H]2C[C@H]3C(=O)N(c4ccccc4)C(=O)[C@H]3[C@@]3(CN(S(=O)(=O)c4ccc(C)cc4)C[C@H]3C)[C@@H]2O)cc1OC`, the inhibition was 8.56% (inactive).

Consider `O=C(CN1CCN(c2ccc([N+](=O)[O-])cc2)CC1)c1ccccc1`, for which the inhibition was 9.99% (inactive).

For `O=[N+]([O-])c1cnccc1Nc1ccccc1`, the inhibition is 1.98% (inactive).

On to `CCCn1c(NC(=O)c2ccc([N+](=O)[O-])o2)nc2ccccc21`, for which the inhibition is -2.27% (inactive).

For `Cc1ccc(C)c(NC(=O)CSc2nc3[nH]ncc3c(=O)[nH]2)c1`, the inhibition was 7.57% (inactive).

On to `COc1ccc(CCNC(=O)CN2C(=O)C3(OCCCO3)c3ccccc32)cc1OC`, for which the inhibition is -9.46% (inactive).

As to `COc1ccc(C(=O)N/N=C(\c2ccccc2)c2ccccn2)cc1`, the inhibition is 60.4% (active).

Turning to `CSc1ccc(CNc2cccc3ccccc23)cc1`, the inhibition was -39.8% (inactive).

Consider `O=C(COC(=O)c1ccccn1)Nc1cccnc1Cl`, for which the inhibition is -6.21% (inactive).

Regarding `CC1CCC2(CC1)NC(=O)N(CC(=O)Nc1ccc3c(c1)OCCCO3)C2=O` (stereo not given), the inhibition was -7.87% (inactive).

As for `O=C(O)/C=C/C(=O)Nc1ccccc1SC(F)(F)C(F)(F)C(F)(F)F`, the inhibition was 6.88% (inactive).

In the case of `CC1(C(=O)NCc2ccco2)Cc2c(-c3cccc(C(N)=O)c3)ccnc2O1` (stereo not given), the inhibition is -9.28% (inactive).

With `O=C(CSc1nc2[nH]ncc2c(=O)n1-c1ccccc1)c1ccc2c(c1)OCCO2`, the inhibition was -16.1% (inactive).

In the case of `CCCc1cc(=O)oc2c(C)c(OCC(=O)NC3CC(C)(C)NC(C)(C)C3)ccc12`, the inhibition is 9.82% (inactive).

Regarding `CC(=O)c1ccsc1-c1c(C)cc2oc(=O)cc(-c3ccccc3)c2c1C`, the inhibition is -0.37% (inactive).

Turning to `Cc1ccc(C)c(NC(=O)CSc2nnc(-c3n[nH]c4ccccc34)o2)c1`, the inhibition is 5.08% (inactive).

On to `CC(=O)Nc1ccc(NC(=O)CSc2nnc(NC(=O)C3CC3)s2)cc1`, for which the inhibition was -1.05% (inactive).

As for `CC(=O)ON=C1C=CC(=C(C#N)c2ccccc2)C=C1`, the inhibition was 20.2% (inactive).

On to `CCOCC(=O)Nc1cccc(C(=O)OCC)c1`, for which the inhibition was 2.72% (inactive).

With `CC1SC(C)C(=O)N(CC(=O)Nc2ccc3c(c2)OCO3)C1=O` (stereo not given), the inhibition is -7.59% (inactive).

With `COc1ccccc1Oc1nnnn1-c1ccc(C(N)=O)cc1`, the inhibition is -9.03% (inactive).

In the case of `COCCn1c(SCC(=O)Nc2ccc(C(N)=O)cc2)nc2c([nH]c3ccccc32)c1=O`, the inhibition is -64% (inactive).

Regarding `COc1ccc(O)c(/C=N/Nc2nc(Nc3ccccc3)nc(-n3nc(C)cc3C)n2)c1`, the inhibition is -35.4% (inactive).

In the case of `O=C(NCc1cccnc1)c1ccc(NC(=O)c2ccc(Br)cc2)cc1`, the inhibition is 18.5% (inactive).

Regarding `O=C(CSc1ncccc1-c1nc2ccccc2[nH]1)Nc1ccc2c(c1)OCCO2`, the inhibition is -15.5% (inactive).

In the case of `Cc1ccc(NC(=O)CN2CCC(NC(=O)C3CCCCC3)CC2)c(Br)c1`, the inhibition was 7.56% (inactive).

As for `Cc1cc(C(=O)NC2CCCc3c2cnn3-c2cccc(C)c2C)n(C)n1` (stereo not given), the inhibition was 59.1% (active).

Turning to `Cc1cc(C)c(SCCc2ccncc2)c(C)c1`, the inhibition was 34.3% (active).
